# Source: PubChem (National Center for Advancing Translational Sciences (NCATS))
# This is a sample that favours compounds with a hit; in the whole collection about 3.1% have one here.
# p53null 39C tox – qHTS Screen for Compounds that Selectively Target Cancer Cells with p53 Mutations: Cytotoxicity of p53 Null Cells at the Nonpermissive Temperature; H1299 p53-null (neo) cells, 39C, ATPlite viability, 24 h; Potency, µM (doses to about 46.1 µM), most hits filed as cytotoxic; hit rate 0.97% among 55,000; also: nearly all actives have a fitted effect of over 50% in size
#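 Temperature-shift cytotoxicity format: compound titrations on p53-null or A138V-expressing H1299 cells held 24 hr at 39C, cell ATP then measured, AC50 from Hill model.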
# mTORC1 inh – Acumen qHTS Assay for Inhibitors of the mTORC1 Signaling Pathway in MEF (Tsc2-/-, p53-/-) Cells: Sytravon; Tsc2-/- p53-/- MEF, phospho-rpS6 immunofluorescence/PI, 24 h; Potency, µM (series often up to 38.3 µM), most hits filed as inhibitors; hit rate 0.78% among 44,000; also: nearly all actives have a fitted effect of over 50% in size
#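 Cell-based qHTS: Tsc2-/- p53-/- MEF, 24 h cpd, 37 °C; fix/perm, anti-phospho-S6 Alexa-488 + PI; Acumen 488 nm scan; pS6/PI ratio, % positive cells; rapamycin 7.5 nM = inhibition ref; PI count = viability.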
# S16 viability – Cell viability qHTS assay in S16 Pmp22-F2sN cells. S16 Pmp22-F2sN Schwann cells viability, CellTiter-Glo, 24 h. Potency, µM (top dose mostly 57.5 µM), hits mostly cytotoxic. hit rate 0.48% among 43,000. AID 1508642, 2021; also: nearly all actives have a fitted effect of over 65% in size
#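 S16 Schwann cells carrying the Pmp22-F2sN reporter, seeded in 1536-well format, were exposed to library compounds for 24 h at 37C. Viability was read as CellTiter-Glo luminescence after 15 min at room temperature.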
# p53null 32C tox – qHTS Screen for Compounds that Selectively Target Cancer Cells with p53 Mutations: Cytotoxicity of p53 Null Cells at the Permissive Temperature; H1299-neo p53 null cells, ATP luminescence, 24 h, 32C; Potency, µM (titrated, usually from 46.1 µM), hits mostly cytotoxic; hit rate 0.62% among 55,000; also: nearly all actives have a fitted effect of over 55% in size
#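 Luminescent ATP readout gave cell viability of p53-null H1299-neo cells after a 24 h compound exposure at the permissive 32C. Titrations ran up to 46 uM, and AC50s were fitted with the standard Hill equation.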
# SKOV3 invasion – Primary qHTS assay for Inhibitors of ovarian cancer metastasis using an organotypic tumor microenvironment (TME) model | SKOV3ip1-GFP adhesion/invasion on 3D omental model, fluorescence | Potency, µM (top dose mostly 45.8 µM), usual class: inhibitors | hit rate 0.1% among 46,000; also: nearly all actives have a fitted effect of over 65% in size
#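 qHTS, 4-pt dose (0.36-46 umol/L); SKOV3ip1-GFP, 1,200 cells/well, no FBS; primary omental fibroblast/mesothelial co-culture 48 h pre-grown; 2 h RT + 16 h 37 C; PBS wash, 4% PFA; GFP count 488/509 nm.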
# PMP22 txn – Cell-based coincidence reporter assay to measure PMP22 gene transcription in S16 Pmp22-F2sN cells - Primary screen; S16 Pmp22-F2sN Schwann cells (luciferase reporters placed in the Pmp22 gene), FLuc/NLuc coincidence luminescence, 24 h; Potency, µM (top dose mostly 57.5 µM), hits mostly inhibitors; hit rate 2% among 43,000; AID 1508649, 2021; active = clear falling dose curves in both reporters; inconclusive = both reporters move, but less clearly or upward; inactive = either reporter flat; the % is the NLuc reporter signal
#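 Rat S16 Pmp22-F2sN cells, 500-1,000/well in phenol red-free DMEM + 10% FBS, compound-treated 24 h (37C, 5% CO2). Luminescence: FLuc read, Stop&Glo added, NLuc read.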
# A number is an active result; – = inactive; ? = inconclusive; · = no result given. Unless noted, calls follow the shape of the dose curve; as a rule, active = well fitted curve in the direction sought with a large enough effect; inconclusive = small, poorly fitted or top-dose-only effect, or another doubt; inactive = no such curve, though single readings can be large; an effect the other way counts as inactive or inconclusive.
SMILES,p53null 39C tox,mTORC1 inh,S16 viability,p53null 32C tox,SKOV3 invasion,PMP22 txn
CCc1ccc(S(=O)(=O)Nc2cccc(-c3ccc(N4CCCCC4)nn3)c2)s1,12.6µM,–,·,15.8µM,–,·
CCOc1ccccc1NC(=O)c1c(NCc2sccc2C)sc2c1CCC(C)C2 (stereo not given),–,15µM,–,–,–,?
CCCSc1ncc(Cl)c(C(=O)Nc2nc3ccc(OCC)cc3s2)n1,–,–,–,–,–,–
CCc1ccccc1N(CC)C(=O)c1cc2c(s1)-c1ccccc1SC2,13µM,–,–,–,–,?
CCCCCN1C(C(=O)c2ccccc2)=C(OC(=O)CC)c2ccccc2S1(=O)=O,?,–,?,?,–,?
C#C[C@]1(O)CC[C@@H]2[C@@H]3CCC4=CC(=O)CC[C@@H]4[C@H]3CC[C@@]21CC,·,·,·,·,–,·
Cc1ccnc(NC(c2ccccc2F)c2ccc3cccnc3c2O)c1 (stereo not given),?,?,?,–,–,?
Cc1oc(-c2ccc(Cl)cc2)nc1CSc1nc2ncccc2[nH]1,–,–,–,–,–,–
O=C(Cn1nc(C(F)(F)F)c2c1CCCC2)Nc1cccc(Cl)c1,?,–,20µM,–,–,?
COc1ccc2nc(C)cc(Nc3ccc(Cl)c(Cl)c3)c2c1,12.6µM,?,?,?,?,?
O=C(Nc1ccc(NC(=O)c2cc3ccccc3o2)cc1)c1ccccc1,–,–,–,–,–,–
CCCCC(CC)CNC(=O)c1ccc(Cn2c(=O)[nH]c3cc(OC)c(OC)cc3c2=O)cc1 (stereo not given),12.6µM,?,–,–,–,?
CCOc1ccc(NC(=O)c2ccc3c(c2)nnn3C2CCCC2)cc1,–,–,–,–,–,?
O=C(Nc1ccccn1)c1cc2ccccc2o1,5µM,·,·,4µM,·,·
COc1cc(C(C)C)c(Oc2cnc(NC(CO)CO)nc2N)cc1I,·,·,·,·,–,·
O=C(NCCc1ccccc1Cl)c1ccc2c(c1)nc1n2CCOC1,5µM,–,–,10µM,–,–
Cc1nc2cccnc2n1-c1cccc(C(=O)N2CCN(c3ccc(Cl)cc3)CC2)c1,–,–,?,–,–,15.6µM
CCOc1ccc(NC(=O)Cc2ccc(NC(=O)N3CCCCc4ccccc43)cc2)cc1,–,–,14.1µM,–,–,–
Cc1cccc(NC(=O)CSc2ncc(-c3ccc(Br)cc3)[nH]2)c1,20µM,–,–,–,–,–
CCOc1ccc(NC(=O)c2oc3ccccc3c2NC(=O)c2c(F)cccc2F)cc1,–,–,–,–,–,–
Cc1ccc(NC(=O)Cn2cc(C(=O)C3CCCCC3)c3ccccc32)c(C)c1,–,–,–,–,–,?
Cc1cccc(NC(=O)Cn2cc(C(=O)C3CCCCC3)c3ccccc32)c1C,–,–,?,–,–,10µM
Cc1ccc2nc(Cl)c3cc(C(=O)N4CCCC(C)C4)sc3c2c1 (stereo not given),–,–,–,–,–,?
Cc1ccccc1Oc1nc2ccccn2c(=O)c1/C=C(\C#N)c1nc2ccccc2[nH]1,–,9.3µM,–,–,–,–
C[C@](Cc1c[nH]c2ccccc12)(NC(=O)OC1C2CC3CC(C2)CC1C3)C(=O)NC[C@H](NC(=O)CCC(=O)O)c1ccccc1 (stereo not given in full),·,·,·,·,–,·
SMILES,p53null 39C tox,mTORC1 inh,S16 viability,p53null 32C tox,SKOV3 invasion,PMP22 txn
COc1ccc(CN2CCc3nc(N4CCN(c5ccc(F)cc5)CC4)ncc3C2)c(OC)c1OC,–,–,16µM,–,–,13µM
COc1ccc(C)cc1NC(=O)Nc1cccc(-c2noc(C)n2)c1,–,?,–,–,–,?
C#C[C@]1(O)CC[C@H]2[C@H]3CCc4cc(OC)ccc4[C@H]3CC[C@@]21C,·,·,·,·,–,·
COc1cc2nccc(Oc3ccc(NC(=O)Nc4cc(C)on4)c(Cl)c3)c2cc1OC,·,·,·,·,–,·
CCCN1CCN(c2ncnc3sc(C(=O)Nc4c(C)cc(C)cc4C)c(C)c23)CC1,–,–,25µM,–,–,?
C[C@H](NCc1ccc2c(c1)nc(NC(=O)c1ccc(-c3cn[nH]c3)s1)n2CCc1ccccc1)C(C)(C)C,·,·,·,·,18.7µM,·
O=C(Nc1ncc(SCCN2CCCC2)s1)[C@]1(c2ccc(S(=O)(=O)C3CC3)cc2)C[C@@H]1C1CCCCC1,·,·,·,·,–,·
COc1ccc(CNC(=O)C2CCN(c3nc4ccc(C)cc4[nH]3)CC2)cc1,–,13.1µM,–,–,–,–
COc1ccc(C2=C(Nc3ccc(C)cc3C)c3ccccc3C2=O)cc1,–,–,·,–,–,·
O=C(CSc1nnc2[nH]c(=O)cc(-c3ccccc3)n12)Nc1cc(C(F)(F)F)ccc1Cl,0.794µM,–,–,1.26µM,–,?
Cc1cccc(N2CCN(C(=O)c3cnn(-c4cccc(Cl)c4C)c3C3CCNCC3)CC2)c1C,–,16µM,?,–,?,?
COc1ccc(Cc2ccc(NC(N)=O)cc2)cc1-c1cccc(Cl)c1,·,·,·,·,–,·
COc1ccc(-n2nc3c(N4CCC(C(=O)NCc5cccc(F)c5)CC4)nnc(C)c3c2C)cc1,3.16µM,–,?,–,–,?
CCNC(=O)C1CCN(c2nnc(C)c3c(C)n(-c4ccc(OC)cc4)nc23)CC1,–,–,–,–,–,?
O=C(NCCCN1CCN(c2cccc(Cl)c2)CC1)c1cnn(-c2ccc(F)cc2)c1-n1cccc1,22µM,?,–,–,–,?
COc1ccc2cc(-c3nc4ccc(C(=O)O)cc4[nH]3)c(=O)oc2c1,–,–,–,1.6µM,–,–
COc1cccc(OC)c1-c1cc(C(=O)NC2(C(=O)O)C3CC4CC(C3)CC2C4)nn1-c1ccnc2cc(Cl)ccc12 (stereo not given),·,·,·,·,–,·
CCCNC(=O)c1ccc(-n2c(-c3ccccc3)cc3c2CCCCC3)cc1,–,–,–,–,?,?
O=[N+]([O-])c1cc(-c2nc(-c3ccncc3)no2)ccc1NCc1ccccc1,–,–,–,–,–,–
Fc1ccc(Nc2nc(Nc3ccc(F)cc3)nc(N3CCOCC3)n2)cc1,–,2.1µM,–,–,–,–
O=C(C=Cc1c(C(=O)O)[nH]c2cc(Cl)cc(Cl)c12)Nc1ccccc1,·,·,·,·,–,·
O=C(CSc1nnc(NC(=O)NC2CCCCC2)s1)Nc1ccccc1F,?,–,–,10µM,–,–
